In the library only some 22% were active in any assay of this set; here they are far more common.
LmPK inhibitor: qHTS Assay for Inhibitors of Leishmania Mexicana Pyruvate Kinase (LmPK); Q27686; 290,000 tested, 0.37% active; AID 1721, 2009; purified LmPK, Kinase-Glo ATP luminescence, 1 h; Potency, µM (series often up to 57.5 µM), most hits filed as inhibitors
Target sequence (Q27686 whole entry, looked up): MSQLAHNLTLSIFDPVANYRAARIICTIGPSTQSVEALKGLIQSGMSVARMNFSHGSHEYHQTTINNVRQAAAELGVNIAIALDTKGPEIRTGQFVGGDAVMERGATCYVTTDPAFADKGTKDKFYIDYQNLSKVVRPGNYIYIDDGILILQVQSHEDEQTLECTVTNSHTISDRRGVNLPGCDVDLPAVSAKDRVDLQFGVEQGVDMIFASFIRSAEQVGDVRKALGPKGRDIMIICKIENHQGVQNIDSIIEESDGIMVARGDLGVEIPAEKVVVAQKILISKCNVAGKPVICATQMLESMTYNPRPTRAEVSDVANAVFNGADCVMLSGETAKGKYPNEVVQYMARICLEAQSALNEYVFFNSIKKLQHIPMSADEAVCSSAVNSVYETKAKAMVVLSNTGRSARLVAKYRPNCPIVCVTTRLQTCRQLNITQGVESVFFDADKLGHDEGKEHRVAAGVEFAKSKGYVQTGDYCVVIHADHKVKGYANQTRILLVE
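qHTS format; LmPK 0.1 nM; substrates PEP 0.5 mM and ADP 0.1 mM. One-hour room-temperature incubation, then coupled luciferase luminescence; 0.5 nM enzyme wells mark activation.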
Shiga toxin inh: A qHTS for Small Molecule Inhibitors of Shiga Toxin; Vero cells, Shiga toxin protein synthesis inhibition reporter; inhibition, % at 38.7 µM; 290,000 tested, 9.2% active; in the data active means inhibition mostly above about 28%, no sharp cut-off; inactive means mostly below about 43%
CHX counter: Cycloheximide Counterscreen for Small Molecule Inhibitors of Shiga Toxin; max response, %; 300,000 tested, 12% active; cell reporter, cycloheximide protein synthesis inhibition counterscreen; in the data active means max response mostly above about 13%, no sharp cut-off; inactive means mostly below about 14%; further: read at 38.3 µM for the half of the compounds with a filed dose
Pf growth 96h: Primary qHTS for delayed death inhibitors of the malarial parasite plastid, 96 hour incubation | P. falciparum luciferase reporter growth, 96 h | Potency, µM (series often up to 28.7 µM), hits mostly inhibitors | 320,000 tested, 6.9% active | AID 504834, 2011
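Luminescence readout: decreased luciferase signal marks inhibited growth of reporter-expressing P. falciparum in infected red cells (2% hematocrit, 0.05% parasitemia final), exposed to compound two generations (96 h, 37 C, 5% CO2).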
Pf growth 48h: Primary qHTS for delayed death inhibitors of the malarial parasite plastid, 48 hour incubation; P. falciparum luciferase growth in erythrocytes, 48 h; 310,000 tested, 5.9% active; Potency, µM (top dose mostly 28.7 µM), hits mostly inhibitors
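Compounds are pin-transferred into medium, infected erythrocytes (2% hematocrit, 0.1% parasitemia final) are added, and plates sit one parasite generation at 37 C in 5% CO2. Detection reagent is then added and luminescence measured.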
Of the large screens only hits and unclear results are named; the others gave an inactive call. Unless noted, the call rests on the fitted dose curve; in most records, active means well fitted inhibition curve with a large enough effect; inconclusive means small, poorly fitted or top-dose-only effect, or another doubt; inactive means no such curve, though single readings can be large or run the other way.

CCN(CC)S(=O)(=O)c1ccc(S(=O)(=O)N2CCC(C(=O)NC3CCN(Cc4ccccc4)CC3)CC2)cc1	Pf growth 96h inconclusive
N=c1oc2cc(O)ccc2cc1C(=O)Nc1nc2ccccc2s1	CHX counter 64, Pf growth 96h inconclusive
Cn1c(CN2CCCC(C(=O)c3ccc4c(c3)OCO4)C2)nc2ccccc21 (stereo not given)	Pf growth 96h 9.28µM, Pf growth 48h inconclusive
Cc1ccc(C2c3[nH]c4ccccc4c3C[C@H]3C(=O)N(c4ccccc4C(=O)N4CCC(C(=O)O)CC4)C(=O)N23)cc1 (stereo not given in full)	Pf growth 96h 5.9µM, Pf growth 48h 12µM
COc1ccc(O)c(CNn2c(-c3ccc(Br)cc3)nc3ccccc3c2=O)c1	Pf growth 48h 9.3µM
Cc1ccc2nc(SCC(=O)Nc3ccc(F)cc3F)nc(=O)n2c1	none (no result: LmPK inhibitor, Shiga toxin inh, CHX counter)
CCOc1ccc(NC(=O)CN(C)C(=O)c2c(C)nn(-c3ccc(F)cc3)c2Cl)cc1OCC	Pf growth 48h inconclusive (no result: LmPK inhibitor, Shiga toxin inh, CHX counter)
CN(CC(=O)Nc1cccc(F)c1)CC(=O)N1CCc2ccccc21	none (no result: LmPK inhibitor, Shiga toxin inh, CHX counter)
CCn1cc(C=C2C(=O)c3ccccc3C2=O)c2ccccc21	CHX counter 12, Pf growth 96h inconclusive
Cc1cccc(NC(=O)CSc2nnc([C@@H](N)Cc3c[nH]c4ccccc34)o2)c1C	Pf growth 96h 1.7µM, Pf growth 48h inconclusive
COc1ccc(-c2cc(C)no2)cc1S(=O)(=O)N(C)Cc1ccco1	none
COC(=O)c1ccc(/C=N/Nc2nc3ccccc3[nH]2)cc1	Shiga toxin inh 151, CHX counter 47, Pf growth 96h inconclusive, Pf growth 48h inconclusive
CSc1ccccc1C(=O)C1CCCN(Cc2ccncc2)C1 (stereo not given)	Pf growth 96h 1.2µM, Pf growth 48h inconclusive
COC(=O)c1ccc(OC)cc1OCC(=O)N1CCN(c2ccc(F)cc2)CC1	none
CCOC(=O)Nc1ccc(Oc2ccccc2)cc1	Shiga toxin inh 121, CHX counter 36, Pf growth 96h inconclusive
COCCNCC(=O)N1CCCCCC1	Pf growth 96h 12µM
O=C(NNC(=O)c1cccs1)c1ccccc1	Shiga toxin inh 53, CHX counter 28
Cc1cc(NC(=O)c2c(-c3c(F)cccc3Cl)noc2C)no1	Pf growth 48h inconclusive
COc1ccccc1OCCNC(=O)CN(c1cccc(C)c1)S(=O)(=O)c1ccccc1	Pf growth 48h 15µM
Nc1ccc2c(c1)sc1ccccc12	Shiga toxin inh 82, CHX counter 58, Pf growth 96h inconclusive
COc1cc2[nH]c(C(=O)Nc3ccc4c(c3)OCCO4)cc2c(OC)c1OC	Shiga toxin inh 91, CHX counter 40, Pf growth 96h inconclusive, Pf growth 48h inconclusive
C/C(=N\Nc1ccccn1)c1ccc(S(=O)(=O)NCc2ccco2)cc1	Shiga toxin inh 81, CHX counter 44
Fc1cccc(NC(=S)Nc2ccc(Br)cc2)c1	CHX counter 19, Pf growth 96h inconclusive
Cc1c(Cl)cccc1NC(=O)N1CCN(C(=O)c2ccco2)CC1	none
CC(CCN1CCN(c2ccccc2)CC1)c1ccccc1 (stereo not given)	Pf growth 96h inconclusive
CCOC(=O)N1CCN(C(=O)CN(c2ccccc2)S(C)(=O)=O)CC1	none
CCN(CC(=O)Nc1c(F)cccc1F)C(=O)COc1ccc2c(c1)CCC2	none (no result: LmPK inhibitor, Shiga toxin inh, CHX counter)
CCCc1nn(C)c(C(=O)Nc2ccc(CC)cc2)c1Cl	Shiga toxin inh 35
CC(C)OCCCNC(=O)Cn1ccc2cc(S(=O)(=O)N3CCCCC3)ccc21	Pf growth 48h inconclusive
OCC1O[C@H](O[C@H]2C(O)C(O)C(O)O[C@@H]2CO)C(O)C(O)C1O (stereo not given in full)	Pf growth 96h inconclusive (no result: LmPK inhibitor, Shiga toxin inh, CHX counter)
CN(C)NC(=O)c1ccsc1NC(=O)c1ccc(S(=O)(=O)N2CCCC2)cc1	Pf growth 96h 5.2µM, Pf growth 48h 12µM
Cc1cc(NC(=O)C(C)C)ncc1NC(=O)c1ccccn1	Shiga toxin inh 129, CHX counter 30
CC1Cc2ccccc2N1Cc1ccc([N+](=O)[O-])cc1 (stereo not given)	Pf growth 96h inconclusive, Pf growth 48h inconclusive
Cc1ccccc1NC(=O)COC(=O)CCc1ccccc1	none
Cc1ccc(OCC(=O)N/N=C\c2c(C)[nH]n(-c3ccccc3)c2=O)c([N+](=O)[O-])c1	Pf growth 96h inconclusive
CC1CCC(NC(=O)C2c3ccccc3C(=O)N2Cc2cccs2)CC1 (stereo not given)	none
CCOC(=O)Nc1ccc(S(=O)(=O)NCc2ccccc2)cc1	none
COc1ccco1	none (no result: LmPK inhibitor, Pf growth 96h, Pf growth 48h)
Cc1cc(C)cc(OCCCn2ccnc2)c1	Pf growth 96h 4.7µM
CC(=O)c1ccc(NC(=O)CN2CCOCC2)cc1	Pf growth 96h 13µM
O=C(O)/C=C/c1cccc2c1OCCO2	Pf growth 48h inconclusive
O=C(Nc1cc(=O)c2ccccc2o1)N1CCCCC1	Pf growth 96h 5.2µM, Pf growth 48h 4.7µM
C/C(=N/NC(=O)c1cccs1)c1c(C)[nH]n(-c2nc3ccccc3s2)c1=O	LmPK inhibitor 20µM
COc1ccc(NCc2nnc(-c3ccccc3)o2)cc1	Shiga toxin inh 28, CHX counter 20, Pf growth 96h inconclusive
O=C(NCC1COc2ccccc2O1)c1cccc(S(=O)(=O)N2CCOCC2)c1 (stereo not given)	Pf growth 96h inconclusive (no result: LmPK inhibitor, Shiga toxin inh, CHX counter)
CCOc1ccc(OCCCCn2ccnc2)cc1	CHX counter 26
CS(=O)(=O)c1ccc(-c2cn3cc(C(=O)O)ccc3n2)cc1	none
O=C(NC1CCN(Cc2ccccc2)CC1)c1ccccc1	none
NS(=O)(=O)c1ccc(NC(=O)c2ccc3c(c2)CCCC3)cc1	CHX counter 48
Cc1sc2cc3c(c(C(=O)c4ccccc4)[n+]2c1C)-c1cccc2cccc-3c12	Pf growth 96h 0.33µM, Pf growth 48h 0.83µM
CN1C(=O)C(=Cc2cn(CC#N)c3ccccc23)C(=O)N(C)C1=O	Pf growth 96h inconclusive
Cc1ccc(C(=O)N2CCC3(CC2)Oc2ccc(F)cc2C(=O)C32CC(c3cccnc3)=NO2)s1 (stereo not given)	Pf growth 96h 13.1µM, Pf growth 48h 9.28µM
COc1ccc(Cn2cccc(NC(=O)Nc3cccc(C#N)c3)c2=O)cc1	none
Cc1ccc(S(=O)(=O)N(C)C)cc1NC(=O)c1c(-c2c(F)cccc2Cl)noc1C	Pf growth 96h inconclusive, Pf growth 48h 12µM
CN(CC(=O)Nc1ccccc1)CC(=O)Nc1ccc(F)cc1	none
Cc1ccc(Cl)cc1S(=O)(=O)N1CCC(C(=O)NC2CCN(Cc3ccccc3)CC2)CC1	Pf growth 48h 7.4µM
[O-]/[N+](=C\c1ccncc1)c1ccccc1	Pf growth 96h inconclusive, Pf growth 48h inconclusive
COC(=O)C1=C(c2cccc(OCc3ccccc3)c2)C[C@@H]2CC[C@H]1N2C(=O)NCCOc1ccccc1	Pf growth 96h inconclusive, Pf growth 48h 9.3µM (no result: LmPK inhibitor, Shiga toxin inh, CHX counter)
CC(C)(C)N1C(=O)c2ccc(C(=O)Nc3nccs3)cc2C1=O	Shiga toxin inh 57, CHX counter 31
